Lassa entry: inhibitors of Lassa virus binding or entry into cells. Lassa virus pseudotyped entry inhibition, cell-based qHTS. hit rate 4.1% among 18,000. Potency, µM (series often up to 49.2 µM), for the others: top-dose activity change, negative = inhibition, most hits filed as inhibitors
Marburg entry: blocks Marburg virus binding or cell entry; hit rate 6.5% among 18,000; Potency, µM (highest dose often 49.2 µM), without a hit: at the highest dose activity change, negative = inhibition, usual class: inhibitors; AID 720532; Marburg virus pseudotype entry/binding inhibition, cell-based
* hit, by the source's call; ? = inconclusive; ! = repeats disagree; [ ] = dose if it differs, or a comment. This is a sample that favours compounds with a hit; in the whole collection about 8.6% have one here. The call rests on the fitted dose curve; tested in HEK293 cells. On the % scale 0 is the no-effect control and ±100 the full control effect; potency means the concentration at half of the fitted maximal effect.

SMILES	Lassa entry	Marburg entry
Cc1cc2c(C(C)C)c(O)c(O)c(C=O)c2c(O)c1-c1c(C)cc2c(C(C)C)c(O)c(O)c(C=O)c2c1O	11.2µM*	20µM*
O=C1Cc2c([nH]c3ccc(Br)cc23)-c2ccccc2N1	-4.2%	4.5%
Cc1cc(C)n(CCC(=O)NCC2Cc3cc(Cl)cc(-c4cnccn4)c3O2)n1 (centres undefined)	8.3%	12.9%
CC1(C)OC2CC3C4CC(F)C5=CC(=O)CC[C@@]5(C)C4C(O)C[C@@]3(C)[C@]2(C(=O)CO)O1 (some centres undefined)	-10.8%	6.7%
O=C1NCN(c2ccccc2)C12CCN(CCCC(c1ccc(F)cc1)c1ccc(F)cc1)CC2	?	1.41µM*
CC(=O)Nc1ccc(NC(=S)NC(=O)c2ccc(C(C)(C)C)cc2)cc1	31.6µM*	7.08µM*
Nc1ccc(O)c(C(=O)O)c1	-7.0%	?
CCCCCCCCOc1ccc(C(=O)c2ccccc2)c(O)c1	-20.3%	-2.5%
CCC1CN(CC(=O)NC(C)c2c(C)nn(C)c2C)Cc2cc(OC)ccc2O1 (centres undefined)	-0.3%	-15.3%
CCC(C)c1cc([N+](=O)[O-])cc([N+](=O)[O-])c1OC(C)=O (centres undefined)	-8.0%	-4.6%
C[C@H](N)[C@H](O)c1cccc(O)c1	-2.7%[17.8 µM]	1.4%[17.8 µM]
C[C@]12CC[C@@H]3c4ccc(O)cc4CC[C@H]3[C@@H]1CC[C@@H]2OC(=O)CCC1CCCC1	28.2µM*!	19.7%
Cc1cc2c(c(=O)o1)[C@H]1O[C@](c3ccsc3)(Cc3cc(C#N)ccc31)O2	-8.5%[8.59 µM]	?
COc1ccc(O)c(C(C)(C)C)c1	-9.1%	?
C=C(CCN1C=C(C(C)=O)C(c2ccccc2)NC1=O)c1ccc(OC)cc1 (centres undefined)	0.3%[8.59 µM]	12.4%[8.59 µM]
COc1cc(-c2cc(C)c3cccc(OC)c3n2)cc2c1OCCN(C(=O)CCn1ccc(C)n1)C2	35.5µM*	-0.6%
CN(C)Cc1ccccc1-c1ccc2ncnc(NCc3ccccc3)c2c1	0.3%	?
O=c1nc2ccccc2c2n1C[C@H](CN1CCN(c3ccccc3)CC1)N2	-0.6%	0.4%
CCC(=O)OC1CCC2C3CCc4cc(O)ccc4C3CC[C@]12C (some centres undefined)	158µM*	0.001µM*
CC(C)(C)C(=O)NCCCC(=O)O	-9.5%	-2.1%
CC(C)C[C@H](NC(=O)[C@H](Cc1ccccc1)NC(=O)CNC(=O)CNC(=O)[C@@H](N)Cc1ccc(O)cc1)C(=O)N[C@@H](CCCN=C(N)N)C(=O)N[C@@H](CCCN=C(N)N)C(=O)N[C@@H](CCC(N)=O)C(=O)N[C@@H](Cc1ccccc1)C(=O)N[C@@H](CCCCN)C(=O)N[C@H](C(=O)N[C@H](C(=O)N[C@H](C(=O)O)[C@@H](C)O)C(C)C)C(C)C	-9.8%	4.9%
Cc1cnc(SCc2ccccn2)nc1C1CCCN(C(=O)c2scc3c2CCCC3)C1 (centres undefined)	?	10µM*
CC(C)C(O)c1ccc2c(c1)CN(C(=O)c1ccccc1-n1cccn1)CCO2 (centres undefined)	-7.6%	12.8%
C[C@@H](C[N+](C)(C)C)OC(N)=O	35.7%[17.8 µM]	1.9%[17.8 µM]
O=C(NCCCCc1ccccc1)c1cccc(NC(=O)C2CCCC2)c1	-29.8%	-21.1%
SMILES	Lassa entry	Marburg entry
COC(=O)c1ccc2c(c1)c(I)c(-c1ccc(OC)cc1)n2C	0.2%	?
OCc1cc([C@@H](O)CNCCCCCCOCCCCc2ccccc2)ccc1O	?	12.6µM*
CC[N+]1(C)[C@@H]2CC[C@H]1CC(OC(=O)[C@H]1CC[C@@](C(=O)OC3C[C@H]4CC[C@@H](C3)[N+]4(C)CC)(c3ccccc3)c3ccccc31)C2 (some centres undefined)	-1.6%[17.8 µM]	-6.9%[17.8 µM]
COc1ccc2c(c1)-c1nc(-n3ncc(C(=O)NCC4CCCN(C)C4)c3C3CC3)ncc1CC2 (centres undefined)	0.2%	?
COc1ccc2c(c1)c(C1=C(c3c[nH]c4ccccc34)C(=O)NC1=O)cn2CCCN(C)C	?	7.08µM*
CN1c2ccccc2[C@@]2(O)C(=O)[C@@]1(C)[C@H]1Cc3ccccc3[C@H]12	-19.5%[8.59 µM]	-0.3%[8.59 µM]
Cc1ncc2c(c1CNC(=O)c1ccc3c(c1)OCO3)CCN(C(=O)c1cc3ccccc3n1C)C2	-6.9%	-18.3%
CN(CCc1ccc(Cl)c(Cl)c1)CC(O)COc1ccc(NS(C)(=O)=O)cc1 (centres undefined)	3.1%	?
CC[C@@H](C(=O)[C@@H](C)[C@@H](O)[C@H](C)CCc1ccc(C)c(O)c1C(=O)O)[C@H]1O[C@](CC)([C@H]2CC[C@](O)(CC)[C@H](C)O2)C[C@@H]1C	11.2µM*	-77.8%
COc1cc(NS(C)(=O)=O)ccc1Nc1c2ccccc2nc2ccccc12	3.16µM*	?
CON=C1C[C@]2(C[C@@H]3C[C@@H](C/C=C(\C)C[C@@H](C)/C=C/C=C4\CO[C@@H]5[C@H](O)C(C)=C[C@@H](C(=O)O3)[C@]45O)O2)O[C@H](/C(C)=C/C(C)C)[C@H]1C	31.6µM*	28.2µM*
CN(C)Cc1ccccc1	-16.3%	8.1%
Cc1cc(O)c2c(c1)C(=O)c1cccc(O)c1C2=O	0.9%	5.4%
COc1cccc(-c2cc3c(c(OC)c2)OCCN(Cc2ccccc2O)C3)n1	5.62µM*	-20.8%
CC(C)C[C@H](NC(=O)[C@H](CC(C)C)NC(=O)[C@H](CCC(N)=O)NC(=O)[C@H](CO)NC(=O)[C@@H]1CCCN1C(=O)[C@H](CO)NC(=O)[C@H](CO)NC(=O)[C@@H](NC(=O)[C@H](Cc1cnc[nH]1)NC(=O)[C@H](CCC(=O)O)NC(=O)[C@H](Cc1ccc(O)cc1)NC(=O)[C@H](CCCCN)NC(=O)[C@H](CCC(N)=O)NC(=O)[C@H](Cc1ccc(O)cc1)NC(=O)[C@H](CC(=O)O)NC(=O)[C@@H](NC(=O)[C@@H]1CCCN1C(=O)[C@H](CC(=O)O)NC(=O)[C@H](CC(N)=O)NC(=O)[C@H](CC(=O)O)NC(=O)CNC(=O)[C@H](CC(=O)O)NC(=O)[C@@H]1CCCN1C(=O)[C@H](CCC(N)=O)NC(=O)[C@H](Cc1ccc(O)cc1)NC(=O)[C@H](C)NC(=O)[C@H](Cc1c[nH]c2ccccc12)NC(=O)[C@H](Cc1ccccc1)NC(=O)[C@@H](NC(=O)[C@@H](N)CO)[C@@H](C)O)[C@@H](C)O)[C@@H](C)O)C(=O)N[C@@H](C)C(=O)N1CCC[C@H]1C(=O)NCC(=O)N[C@@H](CC(=O)O)C(=O)N[C@@H](Cc1ccc(O)cc1)C(=O)O	-1.0%	3.8%
CC(=O)OC1C=C[C@]2(C)C(CC(OC(C)=O)[C@@]3(C)C4=CC(=O)OC(c5ccoc5)[C@]4(C)CCC23)C1(C)C (some centres undefined)	-0.7%	-9.3%
C=CCN1c2ccccc2[C@]23C[C@@H](C(=O)OC)N(C(=O)Nc4ccccc4F)C2=NC(C(=O)OC)=C(C(=O)OC)[C@H]13	12.3%[8.59 µM]	2.9%[8.59 µM]
Cn1cc(CN2CCC(C3(c4ccccn4)NC(=O)N(CC4CCCO4)C3=O)CC2)c2ccccc21 (centres undefined)	-19.5%	?
Oc1ccc(/C=C/c2cc(O)cc(O)c2)cc1	7.94µM*	7.08µM*
C[C@H](Cc1ccccc1)Nc1ncnc2c1ncn2[C@@H]1O[C@H](CO)[C@@H](O)[C@H]1O	13.3%	34.7%
COc1cc(O)c(C(=O)c2ccccc2)cc1O	-28.0%	?
O=C1NC2CCCCN2C12CCN(CCCN1c3ccccc3CCc3ccc(Cl)cc31)CC2 (centres undefined)	28.2µM*	7.08µM*
CCCCC(=O)O[C@H]1CC[C@H]2[C@@H]3CCc4cc(O)ccc4[C@H]3CC[C@]12C	?	-14.7%
COC(=O)CC1C2(C)CC34OC5(C)O[C@@]6(C7/C(=C(/O)C(C)C)C(=O)OC(c8ccoc8)[C@]7(C)C(OC(C)=O)C(OC(C)=O)[C@]6(O5)[C@@]13C)C(OC(C)=O)[C@]4(O)C2OC(=O)C(C)C (some centres undefined)	-2.4%	?
CN(CCc1ccc(Cl)c(Cl)c1)[C@H]1CCCC[C@H]1N1CCCC1	17.8µM*	6.31µM*
Cc1nnc(C(C)C)n1C1C[C@H]2CC[C@@H](C1)N2CC[C@H](NC(=O)C1CCC(F)(F)CC1)c1ccccc1 (some centres undefined)	0.6%	7.0%
CC(C)[C@@H]1CN[C@H](C(=O)O)[C@@H]1CC(=O)O	-12.1%	8.8%
COc1cc2c(C=O)c3c4c(cc(OC)c(OC)c4c2cc1OC)CCN3C	15.8µM*	?
C[C@@H](COc1ccccc1)N(CCCl)Cc1ccccc1	20.2%[17.8 µM]	-28.4%[17.8 µM]
CC(=O)NNC(=O)N1Cc2ccccc2Oc2ccc(Cl)cc21	-11.1%	4.9%

Bioassay records from PubChem.
